Laboratory results: PubChem BioAssay (NCATS)
Records with an inconclusive call do not appear. Entries that show only a call come without a potency. Active and inactive are the calls of the source. Calls come from the whole dose curve; as a rule, active = well fitted inhibition curve with a large enough effect; inconclusive = small, poorly fitted or top-dose-only effect; inactive = flat fitted curve, though single readings scatter.

These compounds were tested against Calcium and integrin-binding protein 1 (Homo sapiens) (UniProt Q99828) (assay: Primary qHTS for Identification of Calcium Integrin Binding Protein 1 (CIB1) Competitor (AID 1508620; note: top concentration of the series differs between compounds)). Conditions: CIB1-GST / FITC-alphaIIb peptide fluorescence polarization; series mostly up to 114 µM.
Calcium and integrin-binding protein 1 (Homo sapiens), sequence (Q99828 whole entry, looked up): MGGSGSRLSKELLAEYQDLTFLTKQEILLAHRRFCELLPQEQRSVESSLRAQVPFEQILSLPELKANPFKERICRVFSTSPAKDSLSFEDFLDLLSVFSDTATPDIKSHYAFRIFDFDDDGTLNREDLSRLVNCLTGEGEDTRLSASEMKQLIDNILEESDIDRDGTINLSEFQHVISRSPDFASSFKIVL
Method in brief: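 Fluorescence polarization competition: GST-tagged CIB1 (1 uM final) preincubated with compound 15 min at room temperature, then FITC-labelled alphaIIb peptide (100 nM final) added. After 15 min at room temperature, polarization read at Ex 480/Em 540.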

Compound | Potency
O=S(=O)(c1ccc2c(c1)OCCO2)N1CCN(S(=O)(=O)c2cc(F)c(Br)cc2F)CC1 | inactive
O=C(O)c1ccc2c(c1)C(=O)N([C@H](Cc1ccc([N+](=O)[O-])cc1)C(=O)O)C2=O | inactive
Cc1cccc(-n2cnc3cc(C(=O)N4CCCC(C(F)(F)F)C4)ccc32)c1 (stereo not given) | inactive
O=S(=O)(Nc1nccs1)c1ccc(NCc2cc(F)ccc2O)cc1 | inactive
Cc1cccc(CNc2ncnc3ccc(-c4ccc5c(c4)OCCO5)cc23)c1 | inactive
Cc1ccc(Cn2ncc3c4sc(C)cc4n(C)c3c2=O)c(C)c1 | inactive
Cn1nnnc1Sc1ncnc2scc(-c3cccc(C#N)c3)c12 | inactive
O=C1c2ccccc2NC(c2ccccc2O)N1Cc1ccccc1 (stereo not given) | inactive
CCC(=O)NC(C)c1cc(Cl)c2ccccc2c1O (stereo not given) | inactive
O=C(Nc1ccc(-c2nc3ccccc3[nH]2)cc1)c1ccc2ncsc2c1 | inactive
O=C1c2ccccc2NC(c2ccc(-c3cccc(Cl)c3)o2)N1O (stereo not given) | inactive
COc1cccc(NC(=S)N2CCN(c3ccc4ccccc4n3)CC2)n1 | inactive
O=C1c2ccccc2C(=O)N1c1cccc(=O)[nH]1 | inactive
O=S(=O)(Nc1cccc2cccnc12)c1ccc(Br)s1 | inactive
Cc1cc(C)nc(NC(=S)N2CCN(c3ccc(C(F)(F)F)cc3C(F)(F)F)CC2)c1 | inactive
C#CCOc1ccc(-c2nnc3n2N=C(c2ccc(OC)c(OCC(C)=O)c2)CS3)cc1 | inactive
O=C(Nc1ncc(Cc2ccc(C(F)(F)F)cc2)s1)c1ccc(-c2ccccc2[N+](=O)[O-])o1 | inactive
CC(=O)Nc1sc2c(c1-c1cccc(N(C)C)c1)CCNC2 | inactive
COc1ccc(NC(=O)c2cnn3c(C)cc(C)nc23)cc1OC | inactive
Cc1cc(NS(=O)(=O)c2ccc(NC(=O)Cc3ccc(Cl)c(Cl)c3)cc2)on1 | inactive

Compound | Potency
CC(C)c1ccccc1-c1ncc(N)c(NCc2ccc(-c3cccnc3)cc2)n1 | inactive
O=S(=O)(c1c(F)cccc1F)C1CCN(S(=O)(=O)c2ccc3c(c2)OCCO3)CC1 | inactive
O=C(c1c(F)cccc1F)N1CCN(S(=O)(=O)c2ccc3c(c2)OCCO3)CC1 | inactive
Nc1ncc(S(=O)(=O)N2CCOCC2)s1 | inactive
O=C(O)CCCCCNC(=O)CSc1nnc(-c2ccc([S+](=O)([O-])N3CCCC3)cc2)n1-c1ccccc1 | inactive
CC(C)(NC(=O)Nc1ccccc1Cl)C(=O)N1CCC(C(=O)O)CC1 | inactive
O=C1Cc2cc(S(=O)(=O)N3CCN(c4cccc(C(F)(F)F)c4)CC3)ccc2N1 | inactive
O=C(Nc1ccc(Cl)c(Cl)c1)Nc1nnc(-c2ccc(F)cc2)s1 | inactive
O=C(OCC#CCSc1nnc(-c2cccc3ccccc23)o1)c1ccncc1 | inactive
NC(=O)C1CCN(c2nc(-c3ccc4c(c3)OCCO4)cs2)CC1 | inactive
O=C(OCC#CCSc1nnc(-c2cccc(F)c2)o1)c1ccc(F)cc1 | inactive
Oc1cc(Nc2cccnc2)cc2cccnc12 | inactive
Cn1ccc2cc(-c3ccc4ncnc(NCc5cccnc5)c4c3)ccc21 | inactive
Cc1ccc(NC(=O)CN2C(=O)N/C(=C\c3cccn3-c3ccc(C(=O)NC#N)cc3)C2=O)cc1 | inactive
Fc1cccc(Nc2nc(-c3ccncc3)nc3ccccc23)c1 | inactive
COc1ccc(C2=Nn3c(nnc3-c3ccccc3OC)SC2)cc1OC | inactive
O=C(Nc1ccc2ccccc2c1)Nc1nnc(-c2cccnc2)s1 | inactive
CCOC(=O)c1cccc(NS(=O)(=O)c2ccc(NC(=O)Cc3ccc(Cl)c(Cl)c3)cc2)c1 | inactive
Oc1ccc(COC2CCN(Cc3ccccc3)C2)c2cccnc12 (stereo not given) | inactive
Cc1cc(C)nc(NC(=S)N2CCN(c3nccc4occc34)CC2)c1 | inactive
